Data: a collection of fitness landscapes (doi:10.1016/j.celrep.2020.107928)
Whole data set: some 81,000 sequences, median “one-hybrid fitness for binding NBS DNA” near -0.1, cut for the highest 2% near 0.36. For the sample, the highest values were picked, then their nearest neighbours and some sequences at random.

B1: Caulobacter ParB omega fusion; a variant is named by its letters at X, in order, B8GW30 (parent)
chain: MESVVVGEPGMSEGRRGLGRGLSALLGEVDAAPAQAPGEQLGGSREAPIEILQRNPDQPRRTFREEDLEDLSNSIREKGVLQPILVRPSPDTAGEYQIVAGERAWRAAQRAGLKTVPIMVRELDDLAVLEIGIIENVQRADLNVLEEALSYKVLMEKFERTQENIAQTIGKSXSHVANXMRLLXLPDEVQSYLVSGELTAXHARAIAAAADPVALAKQIIEGGLSVRETEALARKAPNLSAGKSKGGRPPRVKDTDTQALESDLSSVLGLDVSIDHRGSTGTLTITYATLEQLDDLCNRLTRGI

Variants of: B1
Experiment: one-hybrid fitness for binding NBS DNA (the Noc-binding site; scaled: cognate 1, non-cognate 0); higher = stronger binding
Settings: with NBS DNA site
Outline: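 The reporter was HIS3, with the binding site 19 bp from the promoter, in E. coli USO used for bacterial one-hybrid selection of Caulobacter ParB libraries with four specificity codons randomised. Growth was on M9 lacking histidine, with 0.1 mM IPTG and 5 mM 3-AT, for 48 hours at 37°C. Illumina sequencing covered plasmids before and after selection; three replicate libraries were pooled and variants with under 10 reads dropped. A fitness score is the log change in variant-to-wild-type read ratio, rescaled to the cognate and non-cognate references.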

one-hybrid fitness for binding NBS DNA, 0.362:
QSKM

one-hybrid fitness for binding NBS DNA, 0.557:
QRKM

one-hybrid fitness for binding NBS DNA, 0.364:
QAQT

one-hybrid fitness for binding NBS DNA, 1.01:
QRAR

one-hybrid fitness for binding NBS DNA, 0.398:
RIST

one-hybrid fitness for binding NBS DNA, 0.563:
QTKM

one-hybrid fitness for binding NBS DNA, 0.526:
QCQT

one-hybrid fitness for binding NBS DNA, 0.217:
RFST

one-hybrid fitness for binding NBS DNA, ≤ 0.2:
PANE
KSQQ
NCPT
FMKS
QNLL
SKPR
CSPY
QVAP
NRAR
DRAR
QRFF
IFSI
RYTI
HQWA
NIMG
QDQT
QPQT
QTQG
QKQC
QKQF
FPTH
SIGR
LNNM
TFLV
QLGE
CTTF
YCLC
SKES
QLQP
QLQN
MYYS
HTKF
FQTK
QAVM
QAYM
QTVM
QTWM
QPKM
WLRR
NYAI
IRSK
DSWA
ITVR
GKRG
QHVM
QMQM
QHNM
QKPM
QMVM
GAKC
KIRV
QELA
RQLA
DCST
RWST
RDST
RISP
RPST
RHSF
RISH
RHSQ

one-hybrid fitness for binding NBS DNA, 0.379:
QHKM

one-hybrid fitness for binding NBS DNA, 0.273:
QKVM

one-hybrid fitness for binding NBS DNA, 0.409:
QKKM

one-hybrid fitness for binding NBS DNA, 0.265:
QRVM

one-hybrid fitness for binding NBS DNA, 0.577:
QTQT

one-hybrid fitness for binding NBS DNA, 0.239:
QTQC

one-hybrid fitness for binding NBS DNA, 0.37:
QLQT

one-hybrid fitness for binding NBS DNA, 0.464:
QCKM

one-hybrid fitness for binding NBS DNA, 0.435:
RHST

one-hybrid fitness for binding NBS DNA, 0.865:
QRFR

one-hybrid fitness for binding NBS DNA, 0.411:
QSQT

one-hybrid fitness for binding NBS DNA, 0.416:
QMKM

one-hybrid fitness for binding NBS DNA, 0.249:
QIKM

one-hybrid fitness for binding NBS DNA, 0.578:
QKQT

one-hybrid fitness for binding NBS DNA, 0.363:
QHQT

one-hybrid fitness for binding NBS DNA, 0.392:
QAKM

one-hybrid fitness for binding NBS DNA, 0.426:
RSST

one-hybrid fitness for binding NBS DNA, 0.531:
RCST
